Sampled rows, rich in hits. Any-hit rate of the full collection: about 9.6%.
USP30 inh: human USP30 deubiquitinase inhibition; purified USP30, Ub-rhodamine cleavage fluorescence; inhibition, % at 25 µM; 47,000 tested, 5.3% active
USP17 block: inhibitors of human USP17 deubiquitinase | purified USP17, Ub-rhodamine cleavage fluorescence, 3 h | inhibition, % at 50 µM | 47,000 tested, 6.5% active
Target sequence (A8MUK1 whole entry, looked up): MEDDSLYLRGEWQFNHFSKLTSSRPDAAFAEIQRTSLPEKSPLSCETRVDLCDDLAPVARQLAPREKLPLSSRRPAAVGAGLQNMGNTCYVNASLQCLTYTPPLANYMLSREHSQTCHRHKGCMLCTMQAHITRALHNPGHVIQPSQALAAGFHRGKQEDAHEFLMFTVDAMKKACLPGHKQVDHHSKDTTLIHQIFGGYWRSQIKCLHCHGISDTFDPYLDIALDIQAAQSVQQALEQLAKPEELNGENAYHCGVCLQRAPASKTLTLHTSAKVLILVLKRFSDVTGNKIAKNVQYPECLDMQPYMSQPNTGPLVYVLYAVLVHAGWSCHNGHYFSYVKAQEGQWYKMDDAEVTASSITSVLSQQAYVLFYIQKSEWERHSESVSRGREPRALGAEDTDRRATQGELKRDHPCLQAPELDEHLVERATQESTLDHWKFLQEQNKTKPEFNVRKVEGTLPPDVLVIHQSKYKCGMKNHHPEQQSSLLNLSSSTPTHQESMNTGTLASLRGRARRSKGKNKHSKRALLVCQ
* marks the source's active call; other numbers are inactive results; i = inactive; . = not tested or not shown. Rule as the data show it: active = inhibition above about 30%; inactive = the rest.

SMILES | USP30 inh | USP17 block
CCCNc1cc(N2CCCC(CCC(=O)Nc3ccccc3C)C2)ncn1 (stereo not drawn) | -9 | -23
O=C(NC1CC1)c1cn(-c2ccc(Cl)cc2)nn1 | -14 | .
O=C(Nc1cccc2cccnc12)c1nnn(-c2ccccc2)n1 | 18 | 44*
CC(=O)N1CCc2cc(S(=O)(=O)NC(Cc3ccccc3)C(=O)Nc3cccc(Cl)c3C)ccc21 (stereo not drawn) | 67* | 36*
COc1ccc(CCn2c(-c3ccccc3)nc3c(c(=O)c4ccccc4n3C)c2=O)cc1 | -50 | -61
COc1cccc(N2CC(NC(=O)CCc3ccccc3)CC2=O)c1 (stereo not drawn) | 17 | -5
Cc1ccc2c(c1)NC(=O)C(C(=O)NCc1ccccc1)O2 (stereo not drawn) | -5 | 0
CN1CCCc2cc(C(=O)NC3CCCC3)sc21 | -16 | -14
O=C(Nc1ccc2c(c1)OCO2)c1cc(-c2cccnc2)n(-c2ccccc2)n1 | 24 | 30*
COc1cc(NC(=O)c2ccc(OCc3ccccc3)cc2)ccc1NC(=O)c1ccco1 | -71 | -12
O=C(Nc1nc2c(s1)CCC2)c1cccc(N2CCNC2=O)c1 | -42 | 42*
COc1ccc(-c2csc3ncnc(N4CCOCC4)c23)cc1 | 2 | -8
CCOC(=O)c1noc2ncn(Cc3nc(-c4cccc(C)c4)oc3C)c(=O)c12 | 2 | 0
CC(C)(C)c1nn(-c2ccc(Cl)cc2)c2[nH]c(=O)c(CNCCc3ccccc3)cc12 | -6 | -6
COc1ccc(S(=O)(=O)NCCn2c(C)cc3ccccc32)cc1 | -178 | 1
Cc1cccc(-n2ncc(C(=O)N3CCc4ccccc43)c2-n2cccc2)c1 | 42* | 15
CC(C)(C)c1ccc(Nc2nc(-c3cccnc3)nc3ccccc23)cc1 | -68 | -13
CC1CSc2ccc(S(=O)(=O)NCc3ccccc3)cc2NC1=O (stereo not drawn) | -12 | 0
CC(=O)c1cccc(NC(=O)c2ccc3[nH]c4c(c3c2)CC(C)CC4)c1 (stereo not drawn) | -6 | 54*
COC(=O)C1=C(C)N(Cc2ccccc2)C(=O)NC1c1cccc(OCc2ccccc2)c1 (stereo not drawn) | -333 | -57
COc1ccc(Cn2ccc3nc(N4CCCCC4)ncc3c2=O)cc1 | 28 | 71*
COc1ccc(-n2cc(C(=O)NC(C)c3ccc4c(c3)OCCO4)c3ccccc3c2=O)cc1 (stereo not drawn) | 36* | 22
CSc1ccc(S(=O)(=O)NCC(=O)OC(C)C(=O)Nc2ccc(C#N)cc2)cc1[N+](=O)[O-] (stereo not drawn) | -24 | -21
COc1ccc(NC(=O)Cn2c(=O)n(CCCC(=O)NCCc3ccc(OC)c(OC)c3)c(=O)c3ccccc32)cc1Cl | 13 | 28
O=C(Cn1c(=O)n(Cc2ccc(F)cc2)c(=O)c2ncccc21)NCc1ccc(F)cc1 | -56 | .
SMILES | USP30 inh | USP17 block
O=C(Cc1ccc(Cl)cc1)N1CCN(c2ncnc3c2nnn3Cc2ccccc2)CC1 | 35* | 7
O=C(CCn1c(=O)c2ccccc2n(CC(=O)OCc2ccccc2)c1=O)NCc1ccc2c(c1)OCO2 | 26 | 28
COc1cccc(C(=O)NCc2[nH]nc3ccccc23)c1 | 27 | 57*
COc1cccc(-c2ccc3nc(N4CCC(C(N)=O)CC4)sc3n2)c1 | 8 | 49*
O=c1ccc(-c2nc(-c3cnccn3)no2)cn1Cc1ccccc1F | 33* | 4
COC(=O)c1ccccc1NC(=O)CNc1cc(Cl)ccc1N1CCOCC1 | -20 | -11
CC1NC(=O)[C@H]2C[C@H](C(=O)Nc3ccc(F)cc3)[C@@H]1N2Cc1ccccc1 (stereo partly drawn) | -24 | -8
O=C(Nc1ccccc1)N1CCCN(Cc2c(F)cccc2Cl)CC1 | 29 | 6
COc1ccc2c(c1)CCc1c-2n[nH]c1C(=O)Nc1ccc(F)cc1C | 30* | 15
CC(C)(C)c1ccc(NC(=O)c2ccc3c(c2)S(=O)(=O)N=C2CCCCCN23)cc1 | -13 | 0
CCCc1nc2cccnc2n1C1CCN(S(=O)(=O)c2ccc3c(c2)CC(=O)N3C)C1 (stereo not drawn) | -8 | 5
O=C(c1cn[nH]c1C1CCN(S(=O)(=O)c2ccccc2)CC1)N1CCCC1 | 5 | 7
Cc1nc(-c2ccc(-n3cc(C(=O)Nc4cccc(F)c4)c(C)n3)cc2)no1 | 16 | 51*
COc1cc(OC)c2c(C)c(CC(=O)N[C@@H](CSCc3ccccc3)C(=O)O)c(=O)oc2c1 | 25 | 10
O=C(COC(=O)c1ccc2[nH]c3c(c2c1)CCCC3)Nc1ccccc1Cl | -2 | 11
O=C(c1sc2ccccc2c1C1CNCCO1)N1CCOCC1 (stereo not drawn) | -2 | -6
CCC(CC)C(=O)N1CCOC2(COCCN(CC(=O)NC)C2)C1 (stereo not drawn) | 28 | 12
CC(C)Cc1nc2sc3c(SCC(=O)Nc4ccc(Cl)cc4)ncnc3c2c2c1CCC2 | 9 | 13
CCC(C)(C)NC(=O)CCN1c2ccccc2Sc2ccccc21 | -5 | 0
CO[C@H]1C[C@@H]2CC[C@@H](C)[C@@](O)(O2)C(=O)C(=O)N2CCCC[C@H]2C(=O)O[C@@H]([C@H](C)C[C@@H]2CC[C@@H](O)[C@H](OC)C2)CC(=O)[C@H](C)/C=C(\C)[C@@H](O)CC(=O)[C@H](C)C[C@H](C)/C=C/C=C/C=C/1C | -2 | 8
CC(C)c1cc(N2CCOCC2)nc(-c2ccccn2)n1 | -19 | -10
Cn1nccc1-c1cccc(-c2noc(CNC(=O)c3ccco3)n2)c1 | -26 | -20
COc1ccccc1-c1nc(-c2cn(-c3ccccc3)nn2)no1 | 26 | 15
COc1ccccc1Cc1nc(-c2cn(-c3cccc(F)c3)nn2)no1 | 34* | 13
O=C(COc1nsnc1N1CCOCC1)Nc1ccccc1F | 11 | 16
SMILES | USP30 inh | USP17 block
CC(C)Cc1cc(-c2nnc3sc(-c4ccco4)nn23)n[nH]1 | -3 | 73*
O=C(Cn1cnc2ccccc21)Nc1ccc2c(c1)CCC2 | 53* | 32*
O=C(Nc1ccc(Cl)cc1F)c1cc(-c2cccnc2)n[nH]1 | 41* | 28
O=C(COc1ccccc1Cl)Nc1ccc(F)cc1F | 15 | 6
O=C(COc1ccc(-c2ccccc2)cc1)N1CCN(C(=O)c2ccco2)CC1 | 31* | 20
CC1(C)Oc2ccc(C(=O)c3ccco3)cc2NC1=O | 7 | 0
Cc1ccc(NC(=O)CCc2nc(CSc3nnc(-c4ccco4)o3)no2)cc1Cl | 24 | 3
CC(C)(C)C(=O)N1CCC2(C1)Nc1cccnc1NC2=NCc1ccccc1 (stereo not drawn) | i | -151
CN(C(=O)Cn1c(=O)n(CCC(=O)NCc2ccc3c(c2)OCO3)c(=O)c2ccccc21)C1CCCCC1 | 30* | 0
CCCC1Cc2c(sc3nc(SCC(=O)OCC)nc(N)c23)CO1 (stereo not drawn) | -14 | 19
COc1cc2c(=O)n(CCC(=O)NCC3CCCO3)c(=O)n(CC(=O)Nc3cccc(Cl)c3)c2cc1OC (stereo not drawn) | 16 | 13
Cc1ccc(NC(=O)c2ccccc2NC(=O)COc2cc(C)cc(C)c2)cc1 | -34 | 0
CN(C)c1ccc(CNc2nn3c(-c4cccnc4)cnc3s2)cc1 | 91* | 63*
CN1Cc2ccccc2CN2CCN(S(=O)(=O)C3CCCC3)CC2C1 (stereo not drawn) | -33 | -12
CCCn1nnc2cc(S(=O)(=O)N3CCCC(C(=O)O)C3)ccc21 (stereo not drawn) | -36 | -2
